This passage reports Potency and outcome results from PubChem BioAssay (Tox21).

Unmarked numbers belong to inactive results. Records with an inconclusive call do not appear. The source made the active and inactive calls. Unless noted, the call rests on the fitted dose curve; in most records, active means well fitted curve in the direction sought with a large enough effect in the repeat runs; inconclusive means weak or mixed curves; inactive means no such curve, though single readings can be large; an effect the other way counts as inactive or inconclusive.

Assay [1] can be described thus: qHTS assay to identify small molecule agonists of the sonic hedgehog signaling (Shh) pathway (AID 1259368; calls by dose curve;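 further: NIH/3T3-derived 3T3Gli1-Luc cells carrying a stable Gli1-driven firefly luciferase reporter; series mostly up to about 92 µM; nearly all actives have a fitted effect of over 15% in size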). The method in brief:
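NIH/3T3-derived 3T3Gli1-Luc cells with stably integrated Gli1-driven firefly luciferase, 2,000 cells/well, compounds added after 4 hr. Incubated 24 hr at 37C, 5% CO2; luminescence read after 30 min with luciferase reagent at room temperature.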

Assay [2] is described as follows: qHTS assay to identify small molecule agonists of the androgen receptor (AR) signaling pathway in the presence of an antagonist - cell viability counter screen (AID 1259379).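 Further: MDA-kb2 human breast cancer cells carrying an MMTV luciferase reporter; series mostly up to about 92 µM; nearly all actives have a fitted effect of over 25% in size.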 The method in brief: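 MDA-kb2 cells (MMTV-luciferase, AR/GR), 3,000/well, 5 h attachment, then 3.0 µM nilutamide (final) and compounds at 15 concentrations. Viability by CellTiter-Fluor fluorescence after 16 h at 37 °C, 0% CO2, in the reporter wells.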
On the technique in general: qHTS replaces the single test concentration by a dilution series.

Assay [3] is described as follows: qHTS assay to identify small molecule agonists of the estrogen receptor beta (ER-beta) signaling pathway - cell viability counter screen (AID 1259380). Further: nearly all actives have a fitted effect of over 30% in size. The method in brief: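 ER-beta-UAS-bla HEK293T cells in medium with 2% charcoal-stripped FBS, pre-incubated 6 hr, then treated 16 hr at 37C. Cytotoxicity read in the same wells by CellTiter-Glo luminescence after 30 min at room temperature.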

Assay [4] concerns the target Androgen receptor (Homo sapiens) (UniProt P10275). As to the kind of experiment: qHTS assay to identify small molecule agonists of the androgen receptor (AR) signaling pathway in the presence of an antagonist (AID 1259381; calls by dose curve; further: nearly all actives have a fitted effect of over 15% in size; further: potency means the concentration at half of the fitted maximal effect). The method in brief:
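MDA-kb2 cells carrying MMTV-luciferase (AR/GR responsive), 3,000 cells/well, co-treated with 3.0 uM nilutamide final. Compounds at 15 concentrations, 16 hr at 37C without CO2. Luciferase luminescence read after 30 min with ONE-Glo.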

A short description of assay [5]: qHTS assay to identify small molecule antagonists of the estrogen receptor beta (ER-beta) signaling pathway - cell viability counter screen (AID 1259382). Further: series mostly up to about 92 µM; nearly all actives have a fitted effect of over 55% in size. The method in brief:
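ER-beta-UAS-bla HEK293T cells in 2% charcoal-stripped FBS medium, treated with compound plus 1 nM 17-beta-estradiol for 16 h at 37C. Viability read by CellTiter-Glo luminescence after 30 min at room temperature in the same wells.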

Assay [6] concerns the target Estrogen receptor (Homo sapiens) (UniProt P03372). As to the kind of experiment: qHTS assay to identify small molecule agonists of the estrogen receptor alpha (ER-alpha) signaling pathway in the presence of an antagonist (AID 1259383; calls by dose curve; further: top concentration of the series differs between compounds; nearly all actives have a fitted effect of over 15% in size). The method in brief: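 VM7Luc4E2 cells express endogenous full-length ER-alpha with an ERE-luciferase reporter and were hormone-deprived for 5 days. Compounds at 15 concentrations were added with 10.0nM ICI-182,780 for 22hr at 37C. Luminescence was read with ONE-Glo.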

Assay [7] is described as follows: qHTS assay to identify small molecule agonists or antagonists of the thyroid stimulating hormone receptor (TSHR) signaling pathway - wild type cell line counter screen (AID 1259384; calls by dose curve). The method in brief:
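Counter screen in untransfected Hek293: compounds (15-point titration, triplicate) plus phosphodiesterase inhibitor Ro20-1724 added after 18 h plating; 30 min RT. Intracellular cAMP via competitive d2/cryptate immunoassay, 1 h incubation.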

The target in assay [8] is Thyrotropin receptor (Homo sapiens) (UniProt P16473). As to the kind of experiment: qHTS assay to identify small molecule antagonists of the thyroid stimulating hormone receptor (TSHR) signaling pathway (AID 1259385; calls by dose curve; further: nearly all actives have a fitted effect of over 20% in size). The method in brief:
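Antagonist mode: compound-treated TSHR-expressing HEK293 cells were stimulated with 1.5 ng/mL TSH (final) in presence of Ro20-1724 for 30 min at RT. HTRF cAMP detection after 1 h; each compound tested at 15 concentrations, triplicate.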

Assay [9] is described as follows: qHTS assay to identify small molecule agonists of the estrogen receptor alpha (ER-alpha) signaling pathway in the presence of an antagonist - cell viability counter screen (AID 1259386).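 Further: series mostly up to about 92 µM; cells exposed to compounds for 22 h at 37 °C before the viability read; nearly all actives have a fitted effect of over 30% in size.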 The method in brief: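 Cell viability in VM7Luc4E2 cells (endogenous full-length ER-alpha) measured by CellTiter-Fluor fluorescence in the same wells as the luciferase screen. Cells pre-cultured 5 days in charcoal-stripped serum, then treated 22 h with compounds at 15 concentrations plus 10.0nM ICI-182,780.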

Assay [10] deals with Progesterone receptor (Homo sapiens) (UniProt P06401). As to the kind of experiment: qHTS assay to identify small molecule agonists of the progesterone receptor (PR) signaling pathway (AID 1346784; calls by dose curve; further: nearly all actives have a fitted effect of over 30% in size; further: potency means the concentration at half of the fitted maximal effect). The method in brief: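 PR-UAS-bla HEK 293T cells carrying a UAS-driven beta-lactamase reporter were seeded in medium with 2% charcoal-stripped FBS, preincubated 6 hr at 37C, then exposed to compounds in DMSO for 16 hr; agonism was read by LiveBLAzer B/G FRET fluorescence.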

Assay [11] shares this target. As to the kind of experiment: qHTS assay to identify small molecule antagonists of the progesterone receptor (PR) signaling pathway (AID 1346795; active means well fitted inhibition curve with a large enough effect in the signal ratio in the repeat runs, not every such curve was filed as active; the % refers to the signal ratio). The method in brief: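 PR-UAS-bla HEK293T cells carrying a UAS-driven beta-lactamase reporter were plated in medium with 2% charcoal-stripped FBS and rested 6 hr at 37C. Compounds were added with 1 nM R5020 (final) for 16 hr, then FRET substrate loaded 2 hr at room temperature.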

A short description of assay [12]: qHTS assay to identify small molecule antagonists of the progesterone receptor (PR) signaling pathway - cell viability counter screen (AID 1346798). Further: series mostly up to about 92 µM; nearly all actives have a fitted effect of over 50% in size. The method in brief:
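PR-UAS-bla HEK293T cells in medium with 2% charcoal-stripped FBS were treated with compounds plus R5020 for 16 hr at 37C. Cell viability was then read by CellTiter-Glo luminescence after 30 min at room temperature in the same wells.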

A short description of assay [13]: qHTS assay to identify small molecule agonists of the progesterone receptor (PR) signaling pathway - cell viability counter screen (AID 1346799; calls by dose curve; further: nearly all actives have a fitted effect of over 45% in size). The method in brief: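 PR-UAS-bla HEK293T cells, 3,000 per well in medium with 2% charcoal-stripped FBS, were preincubated 6 hr at 37C, then exposed to compounds for 16 hr; viability was read as CellTiter-Glo luminescence after 30 min at room temperature.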

Assay [14] can be described thus: qHTS assay to identify small molecule antagonists of the TGF-beta/Smad signaling pathway - cell viability counter screen (AID 1346824). Further: nearly all actives have a fitted effect of over 50% in size. The method in brief:
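Cytotoxicity counter-screen run in the same wells as the beta-lactamase Smad reporter read: CellTiter-Glo luminescence after 30 min at room temperature. HEK 293T SBE-bla cells had 5 hr compound exposure at 37 C with TGF-beta1 (0.25 ng/mL stock).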

Assay [15] in a line: qHTS assay to identify small molecule agonists of the TGF-beta/Smad signaling pathway - cell viability counter screen (AID 1346829). Further: top concentration of the series differs between compounds; nearly all actives have a fitted effect of over 45% in size. The method in brief: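 CellTiter-Glo luminescence readout; SBE-bla HEK 293T cells, overnight plating, compound 5 hr at 37 C/5% CO2, then bla substrate 2 hr RT, then CellTiter-Glo 30 min RT.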
Assay [16] in a line: qHTS assay to identify small molecule agonists of the TGF-beta/Smad signaling pathway (AID 1346859; active means well fitted activation curve with a large enough effect in the signal ratio in the repeat runs, not every such curve was filed as active; the % refers to the signal ratio; further: series mostly up to about 77 µM). The method in brief: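 HEK 293T cells stably carrying a beta-lactamase reporter driven by the Smad binding element were seeded overnight, exposed to DMSO-dissolved compounds for 5 hr at 37 C, 5% CO2, then loaded with FRET substrate for 2 hr at room temperature.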
Assay [17] concerns the target Thyrotropin-releasing hormone receptor (Homo sapiens) (UniProt P34981). As to the kind of experiment: qHTS assay to identify small molecule antagonists of the thyrotropin-releasing hormone receptor (TRHR) signaling pathway (AID 1346877; active means well fitted inhibition curve with a large enough effect in the repeat runs, not every such curve was filed as active; further: series mostly up to about 51 µM). The method in brief:
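TRHR-expressing HEK293 cells loaded with calcium dye for 2 h at 37 C; compounds pre-incubated 5 min at room temperature before TRH challenge at 1 nM final. Intracellular calcium fluorescence read kinetically for 3 min; 15 concentrations in triplicate.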

Assay [18] has as its target Estrogen receptor beta (Homo sapiens) (UniProt Q92731). As to the kind of experiment: qHTS assay to identify small molecule agonists of the estrogen receptor beta (ER-beta) signaling pathway (AID 1259377; active means well fitted activation curve with a large enough effect in the signal ratio in the repeat runs, not every such curve was filed as active; the % refers to the signal ratio). The method in brief: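 ER-beta-UAS-bla HEK293T (GripTite) cells carrying a UAS-driven beta-lactamase reporter, in medium with 2% charcoal-stripped FBS, were exposed to compounds for 16 hr at 37C; LiveBLAzer B/G FRET substrate was then added and fluorescence read after 2 hours at room temperature.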

Assay [19] has the same target. As to the kind of experiment: qHTS assay to identify small molecule antagonists of the estrogen receptor beta (ER-beta) signaling pathway (AID 1259378; active means well fitted inhibition curve with a large enough effect in the signal ratio in the repeat runs, not every such curve was filed as active; the % refers to the signal ratio). The method in brief: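 Antagonist mode: compounds added to beta-lactamase reporter HEK293T ER-beta-UAS cells stimulated with E2 (1nM final), 16 hr at 37C. LiveBLAzer B/G FRET substrate, 2 hours room temperature, fluorescence read-out.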

Chain of Progesterone receptor (Homo sapiens) (P06401 whole entry, looked up): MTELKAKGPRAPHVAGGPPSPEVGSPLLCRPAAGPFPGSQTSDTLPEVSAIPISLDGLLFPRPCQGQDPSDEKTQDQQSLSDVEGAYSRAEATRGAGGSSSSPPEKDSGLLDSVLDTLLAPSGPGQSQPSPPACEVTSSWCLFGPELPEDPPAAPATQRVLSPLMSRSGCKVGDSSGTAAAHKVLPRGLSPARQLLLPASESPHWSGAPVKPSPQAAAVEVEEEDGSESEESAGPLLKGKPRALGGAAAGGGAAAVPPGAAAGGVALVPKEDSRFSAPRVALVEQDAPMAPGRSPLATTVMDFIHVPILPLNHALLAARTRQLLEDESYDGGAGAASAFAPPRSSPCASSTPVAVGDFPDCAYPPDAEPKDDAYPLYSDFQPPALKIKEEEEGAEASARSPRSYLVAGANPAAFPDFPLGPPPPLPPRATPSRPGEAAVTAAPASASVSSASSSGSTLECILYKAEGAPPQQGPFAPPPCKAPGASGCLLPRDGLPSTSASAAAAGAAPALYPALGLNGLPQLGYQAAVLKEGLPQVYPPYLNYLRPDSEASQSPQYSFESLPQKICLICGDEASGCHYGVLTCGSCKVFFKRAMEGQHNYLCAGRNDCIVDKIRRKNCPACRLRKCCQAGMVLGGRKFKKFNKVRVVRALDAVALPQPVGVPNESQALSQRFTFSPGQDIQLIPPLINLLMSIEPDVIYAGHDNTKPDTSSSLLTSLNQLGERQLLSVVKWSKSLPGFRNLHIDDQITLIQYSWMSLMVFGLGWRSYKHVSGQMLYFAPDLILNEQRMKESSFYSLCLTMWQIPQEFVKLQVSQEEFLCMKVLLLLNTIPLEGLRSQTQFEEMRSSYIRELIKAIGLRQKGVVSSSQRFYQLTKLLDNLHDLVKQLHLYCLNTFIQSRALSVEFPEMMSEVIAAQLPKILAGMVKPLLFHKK
Chain of Thyrotropin-releasing hormone receptor (Homo sapiens) (P34981 whole entry, looked up): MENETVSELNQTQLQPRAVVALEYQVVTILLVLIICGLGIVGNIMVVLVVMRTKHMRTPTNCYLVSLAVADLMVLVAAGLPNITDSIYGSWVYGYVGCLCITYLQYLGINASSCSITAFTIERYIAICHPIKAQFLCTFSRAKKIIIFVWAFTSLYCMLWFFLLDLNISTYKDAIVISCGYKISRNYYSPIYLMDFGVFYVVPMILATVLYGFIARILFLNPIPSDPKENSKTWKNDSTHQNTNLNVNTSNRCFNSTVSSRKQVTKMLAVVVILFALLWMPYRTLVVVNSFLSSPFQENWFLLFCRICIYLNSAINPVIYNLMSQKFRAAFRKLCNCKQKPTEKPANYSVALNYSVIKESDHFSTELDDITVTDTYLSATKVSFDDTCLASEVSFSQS
Chain of Thyrotropin receptor (Homo sapiens) (P16473 whole entry, looked up): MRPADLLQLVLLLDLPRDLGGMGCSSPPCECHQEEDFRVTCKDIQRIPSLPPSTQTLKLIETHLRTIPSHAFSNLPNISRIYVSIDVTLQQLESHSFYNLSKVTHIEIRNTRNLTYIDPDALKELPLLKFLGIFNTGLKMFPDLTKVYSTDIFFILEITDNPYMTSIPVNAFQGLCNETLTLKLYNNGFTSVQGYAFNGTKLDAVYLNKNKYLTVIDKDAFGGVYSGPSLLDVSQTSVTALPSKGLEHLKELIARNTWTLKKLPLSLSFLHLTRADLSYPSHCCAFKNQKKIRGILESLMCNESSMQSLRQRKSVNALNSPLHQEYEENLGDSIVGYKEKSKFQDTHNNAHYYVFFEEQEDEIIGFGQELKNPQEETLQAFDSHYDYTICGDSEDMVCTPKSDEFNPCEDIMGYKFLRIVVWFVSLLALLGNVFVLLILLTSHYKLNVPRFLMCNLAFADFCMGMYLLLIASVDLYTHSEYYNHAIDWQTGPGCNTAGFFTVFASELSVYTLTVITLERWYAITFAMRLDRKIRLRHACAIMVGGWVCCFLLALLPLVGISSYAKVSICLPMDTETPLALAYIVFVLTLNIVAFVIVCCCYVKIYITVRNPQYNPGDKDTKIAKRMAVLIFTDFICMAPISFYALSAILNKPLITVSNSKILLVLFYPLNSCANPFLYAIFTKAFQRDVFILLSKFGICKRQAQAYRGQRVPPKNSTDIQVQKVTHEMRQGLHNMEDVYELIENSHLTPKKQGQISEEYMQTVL
Chain of Estrogen receptor (Homo sapiens) (P03372 whole entry, looked up): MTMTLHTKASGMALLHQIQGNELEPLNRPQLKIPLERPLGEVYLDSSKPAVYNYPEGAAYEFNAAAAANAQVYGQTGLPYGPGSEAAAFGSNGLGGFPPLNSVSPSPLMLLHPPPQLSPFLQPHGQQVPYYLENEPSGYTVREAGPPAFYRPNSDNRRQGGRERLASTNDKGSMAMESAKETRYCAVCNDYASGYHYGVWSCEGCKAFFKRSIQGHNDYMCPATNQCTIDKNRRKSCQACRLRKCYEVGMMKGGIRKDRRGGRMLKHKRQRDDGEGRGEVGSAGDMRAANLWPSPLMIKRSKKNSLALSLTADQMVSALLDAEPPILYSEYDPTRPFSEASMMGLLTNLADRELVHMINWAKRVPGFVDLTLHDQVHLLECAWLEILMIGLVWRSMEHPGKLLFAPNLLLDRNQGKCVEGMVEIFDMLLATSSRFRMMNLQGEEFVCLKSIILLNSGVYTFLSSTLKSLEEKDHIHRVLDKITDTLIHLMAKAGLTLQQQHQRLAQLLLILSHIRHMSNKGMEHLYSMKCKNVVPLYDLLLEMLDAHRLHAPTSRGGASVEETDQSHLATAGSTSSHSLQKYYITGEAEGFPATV
Chain of Estrogen receptor beta (Homo sapiens) (Q92731 whole entry, looked up): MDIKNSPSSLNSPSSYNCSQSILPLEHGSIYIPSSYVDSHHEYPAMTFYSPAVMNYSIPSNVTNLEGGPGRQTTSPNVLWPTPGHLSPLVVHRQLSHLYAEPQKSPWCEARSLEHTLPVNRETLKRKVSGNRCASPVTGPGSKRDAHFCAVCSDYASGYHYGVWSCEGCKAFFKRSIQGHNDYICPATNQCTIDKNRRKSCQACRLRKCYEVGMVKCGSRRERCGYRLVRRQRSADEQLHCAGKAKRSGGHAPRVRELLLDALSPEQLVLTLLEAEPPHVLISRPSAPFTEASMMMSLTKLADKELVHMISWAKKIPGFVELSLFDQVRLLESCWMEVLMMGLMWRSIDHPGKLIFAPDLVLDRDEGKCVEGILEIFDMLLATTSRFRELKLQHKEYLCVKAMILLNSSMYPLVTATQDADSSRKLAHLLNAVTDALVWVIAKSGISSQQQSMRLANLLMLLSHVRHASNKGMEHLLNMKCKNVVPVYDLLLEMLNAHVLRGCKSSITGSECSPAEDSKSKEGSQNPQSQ
Chain of Androgen receptor (Homo sapiens) (P10275 whole entry, looked up): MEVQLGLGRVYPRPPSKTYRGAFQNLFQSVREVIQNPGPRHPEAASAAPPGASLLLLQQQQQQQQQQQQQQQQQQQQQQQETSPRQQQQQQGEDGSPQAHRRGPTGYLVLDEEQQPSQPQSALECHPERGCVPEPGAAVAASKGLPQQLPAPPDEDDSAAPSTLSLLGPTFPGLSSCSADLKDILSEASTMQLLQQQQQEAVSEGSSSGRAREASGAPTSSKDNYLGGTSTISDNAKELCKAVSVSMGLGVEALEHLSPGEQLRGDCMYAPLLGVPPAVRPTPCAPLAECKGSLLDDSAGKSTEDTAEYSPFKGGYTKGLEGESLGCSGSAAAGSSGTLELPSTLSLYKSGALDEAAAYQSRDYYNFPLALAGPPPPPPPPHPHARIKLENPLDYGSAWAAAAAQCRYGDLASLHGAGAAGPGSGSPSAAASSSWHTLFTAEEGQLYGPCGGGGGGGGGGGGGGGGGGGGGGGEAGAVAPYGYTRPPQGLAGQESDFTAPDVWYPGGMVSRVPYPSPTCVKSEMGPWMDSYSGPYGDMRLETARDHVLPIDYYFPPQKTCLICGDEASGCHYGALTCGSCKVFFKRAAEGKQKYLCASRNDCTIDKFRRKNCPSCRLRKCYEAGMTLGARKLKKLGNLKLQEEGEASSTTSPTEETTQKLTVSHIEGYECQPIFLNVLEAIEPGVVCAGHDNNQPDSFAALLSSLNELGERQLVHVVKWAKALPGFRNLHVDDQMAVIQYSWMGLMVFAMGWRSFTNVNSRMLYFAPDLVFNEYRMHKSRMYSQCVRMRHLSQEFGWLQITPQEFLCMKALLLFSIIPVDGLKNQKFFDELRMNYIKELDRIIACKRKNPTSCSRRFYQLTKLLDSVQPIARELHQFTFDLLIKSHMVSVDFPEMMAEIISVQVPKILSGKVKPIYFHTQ

In the case of `C=CCOC(=O)/C=C\C(=O)OCC=C`, the Potency result in assay [1], in assay [2], in assay [3], in assay [4], in assay [5] and in assay [6] was “inactive” throughout. In addition, the Potency entry in assay [8], in assay [9], in assay [10], in [11], in assay [12] and in assay [13] was “inactive” each time. Further, the result in [7], in assay [14], in assay [15], in assay [16] and in assay [17] was inactive.

On to `CC(C)(CCl)c1ccccc1`, for which the Potency entry in [1], in assay [18], in [2], in [3], in assay [5] and in [6] was “inactive” each time. In addition, the Potency result in assay [8], in [9], in assay [10], in assay [11], in [12] and in assay [13] was “inactive” throughout. Further, the call in assay [7], in [14], in assay [15], in [16] and in assay [17] was inactive.

Turning to `N#C/C(=C1/SC[C@@H](c2ccc(Cl)cc2Cl)S1)n1ccnc1`, the Potency entry in assay [1], in assay [18], in assay [5], in assay [9] and in [10] was “inactive” each time. The outcome in assay [7], in [14], in [15] and in assay [17] was inactive.

In the case of `CC(=O)[C@H]1CC[C@H]2[C@@H]3C[C@H](C)C4=CC(=O)CC[C@]4(C)[C@H]3[C@@H](O)C[C@]12C`, the Potency entry in [1], in [18], in assay [2], in assay [3], in assay [5] and in assay [9] was “inactive” throughout. For the same compound, the Potency in assay [4] is 84.1 nM (active); in assay [10], 6.7 nM (active). The compound was called inactive in [7], in assay [14], in [15], in assay [16] and in assay [17].

Take `CN1C(=O)CC(C)(c2ccccc2)C1=O` (configuration not stated): the Potency result in assay [1], in assay [19], in assay [2], in assay [5], in [6] and in assay [8] was “inactive” each time. Besides, the Potency entry in assay [9], in [10], in assay [11], in [12] and in [13] was “inactive” each time. Further, the compound was classed as inactive in assay [7], in assay [14], in [15], in assay [16] and in assay [17].

Take `O=C(O)c1ccccc1NCCc1ccccc1`: the Potency result in [1], in [2], in assay [3], in assay [4], in assay [5] and in [8] was “inactive” in each case. Besides, the Potency result in [9], in assay [10], in [11] and in assay [13] was “inactive” each time. Moreover, the outcome in [7], in assay [14], in assay [15], in assay [16] and in [17] was inactive.

As for `C[C@]12CCC(=O)C=C1C=C[C@@H]1[C@@H]2CC[C@@]2(C)[C@H]1CC[C@@]21CCC(=O)O1`, the Potency result in assay [1], in [18], in assay [2], in assay [3], in assay [5] and in assay [6] was “inactive” in each case. For the same compound, the Potency result in assay [8] and in assay [9] was “inactive” throughout. In addition, the call in assay [7], in [14], in [15] and in [17] was inactive. Further, the Potency in [10] was 1680 nM (active).

As for `OC(CCCN1CCCCC1)(c1ccccc1)c1ccccc1`, the Potency entry in assay [1], in assay [2], in [3], in assay [4], in assay [5] and in assay [6] was “inactive” throughout. For the same compound, the Potency result in assay [8], in assay [9], in assay [10], in [11], in assay [12] and in assay [13] was “inactive” in each case. For the same compound, the outcome in [7], in assay [14], in [15], in assay [16] and in [17] was inactive.
